# Key:
# Assay in all cases: PBM binding z-score (relative to random genomic background probes); higher = stronger binding; sequences stand for … in GC…GCGATTGACAGCGTAGAATGAAGG
# [1] = tested on: FXR:RXRa (NR concentration 270 nM, RXRa partner concentration 90 nM)
# In short: (§1)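 Binding z-scores take random background probes as their reference. They come from custom Agilent 4×180K protein-binding microarrays incubated 1 h with ligand-free nuclear receptor dimers, with antibodies against each partner (one per run) detecting binding. Scanned fluorescence was regression-normalized.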
# [2] = tested on: LXRa:RXRa (NR concentration 270 nM, RXRa partner concentration 90 nM)
# In short: as §1
# [3] = tested on: LXRa homodimer (NR concentration 270 nM)
# In short: as §1
# [4] = tested on: LXRb:RXRa (NR concentration 270 nM, RXRa partner concentration 90 nM)
# In short: as §1
# [5] = tested on: LXRb homodimer (NR concentration 270 nM)
# In short: as §1
# [6] = tested on: PPARa:RXRa (NR concentration 270 nM, RXRa partner concentration 90 nM)
# In short: as §1
# [7] = tested on: PPARg:RXRa (NR concentration 180 nM, RXRa partner concentration 90 nM)
# In short: as §1
# [8] = tested on: PPARg:RXRa 270nM:90nM, anti-RXR (NR concentration 270 nM, RXRa partner concentration 90 nM)
# In short: as §1
# [9] = tested on: PPARg:RXRa 30nM:10nM, anti-RXR (NR concentration 30 nM, RXRa partner concentration 10 nM)
# In short: as §1
# [10] = tested on: PPARg:RXRa 90nM:30nM, anti-RXR (NR concentration 90 nM, RXRa partner concentration 30 nM)
# In short: as §1
# [11] = tested on: PPARg:RXRa DBDmut IVT, anti-RXR (DBD mutation: RXRa K156A/R161A, NR concentration 270 nM, RXRa partner concentration 90 nM)
# In short: as §1
# [12] = tested on: PPARg:RXRa IVT, anti-PPARg (NR concentration 270 nM, RXRa partner concentration 90 nM)
# In short: as §1
# [13] = tested on: PPARg DBDmut:RXRa IVT, anti-PPARg (DBD mutation: PPARg1 K132A/R137A, NR concentration 270 nM, RXRa partner concentration 90 nM)
# In short: as §1
# [14] = tested on: PPARg DBDmut IVT, anti-PPARg (DBD mutation: PPARg1 K132A/R137A, NR concentration 270 nM)
# In short: as §1
# [15] = tested on: PPARg homodimer (NR concentration 180 nM)
# In short: as §1
# [16] = tested on: PXR:RXRa (NR concentration 270 nM, RXRa partner concentration 90 nM)
# In short: as §1
# [17] = tested on: PXR homodimer (NR concentration 270 nM)
# In short: as §1
# [18] = tested on: RARa:RXR (NR concentration 270 nM, RXRa partner concentration 90 nM)
# In short: as §1
# [19] = tested on: RARa homodimer (NR concentration 270 nM)
# In short: as §1
# [20] = tested on: RARb:RXRa (NR concentration 270 nM, RXRa partner concentration 90 nM)
# In short: as §1
Sequence,PBM binding z-score [1],PBM binding z-score [2],PBM binding z-score [3],PBM binding z-score [4],PBM binding z-score [5],PBM binding z-score [6],PBM binding z-score [7],PBM binding z-score [8],PBM binding z-score [9],PBM binding z-score [10],PBM binding z-score [11],PBM binding z-score [12],PBM binding z-score [13],PBM binding z-score [14],PBM binding z-score [15],PBM binding z-score [16],PBM binding z-score [17],PBM binding z-score [18],PBM binding z-score [19],PBM binding z-score [20]
CCTCGGAGGACAACAGGAGGTCTGAGCTGCCAGA,-0.506,-0.574,-0.845,-1.09,-1,-0.764,-0.138,-0.868,-1.36,-1.17,-0.107,-0.71,-1.05,-1.49,-0.258,-0.738,-0.871,-0.635,-0.516,0.983
ACTAGCAGGCAAAGTTTGGGTCACTCAAACAAAG,0.0773,0.185,-0.475,0.807,-0.762,1.33,-0.0441,0.288,-0.32,0.224,-0.359,0.492,-0.258,-0.0533,0.153,0.68,-0.439,1.32,-0.701,1.07
ACTATTAGTTGAGGCGAGGGCAACCGATAGGTTG,0.489,0.289,0.0582,0.0711,0.108,0.378,0.389,0.0046,0.138,-0.0218,0.169,0.559,0.713,0.82,0.794,0.918,0.305,0.644,0.393,1.4
CCAGACTGGTGAGAAGGTAACTCAGCCTCGATTA,-0.309,-0.491,-0.22,-0.472,-0.739,-0.19,0.0437,-0.117,-0.431,-0.102,-0.548,-0.378,-1.06,-0.669,0.4,-0.321,-0.553,-0.228,-0.0331,-0.455
TCTATTACTTGATTAGGGCAACCGAAACAGCGGA,0.823,0.881,0.41,0.812,0.945,0.975,0.4,1.9,3.76,2.94,2.08,1.45,0.681,1.58,0.91,0.583,0.132,0.779,1.04,0.983
GGAACGAGGGCGAGTTGATAGCAGAGTTTGATGG,-0.328,-0.505,-0.54,-0.523,-0.787,-0.0875,0.373,-0.24,-0.495,-0.42,0.699,-0.0712,-0.327,0.298,0.0249,0.0143,-0.021,0.0866,-0.148,0.356
CCGACTCGGGCAGAAAGGTTACCATACCATCCGG,0.546,0.698,-0.128,0.841,-0.536,1.97,1.41,2.44,0.663,1.76,-0.0361,0.238,-1.52,-1.19,0.529,0.674,-0.293,1.33,-0.25,1.74
ACACACAGGTGATGAAGGTAACTCAGGCTATCAT,-0.0193,0.147,0.256,-0.0371,-0.0459,0.299,0.913,0.223,0.238,0.167,0.704,1.02,0.73,0.679,0.0611,-0.0363,0.251,0.28,0.957,0.355
ACAGACAGGTGATGAAGGTAACTCTGGCTATCAT,-0.247,-0.358,-0.109,-0.536,-0.538,-0.229,0.485,-0.185,0.143,0.132,0.0322,0.477,0.353,0.0262,0.0574,-0.19,-0.412,0.0777,-0.252,0.114
CGTCCAAGGTCAGCAGGTCAGTGACAGCGACGTG,5.75,3.99,0.47,2.99,-0.142,4.63,3.93,4.53,1.26,2.97,3.56,3.56,-0.271,-0.196,4.58,3.79,0.701,5.22,2.42,5.27
ACAGACAGGTGAGTGAAAGTAACTCAGCTGGACG,0.0251,0.239,-0.514,-0.461,-0.641,-0.0542,0.742,-0.29,-0.67,-0.542,0.546,0.438,-0.222,0.175,-1.05,-0.413,-0.648,0.2,-0.554,0.304
ACAGACAGGTAAGTGAAGGTAACTCAGCTGGACG,0.106,0.0707,-0.103,-0.313,-0.579,-0.355,0.687,-0.165,-0.141,-0.389,-0.107,0.305,0.744,-0.0686,-0.111,-0.306,0.283,-0.575,0.213,0.109
CGAACTAGGTCATTGACAGAACAGTGAATAGTAA,4.26,2.84,0.516,2,0.18,4.66,7.52,6.34,4.05,5.58,7.82,8.32,1.7,2.64,1.37,1.39,-0.216,1.99,0.356,3.56
GATACAGGGTCAGCTAGAGGCCAGCGTATGGAAA,4.35,2.75,-0.301,2.11,-1.03,4.37,3.18,3.49,0.694,1.92,1.62,2.35,-0.653,-0.347,2.22,2.97,-0.477,4.55,-0.0319,4.21
ATCGAAAGGTCGACGAGGCGAGTATACACCGTTT,3.59,3.38,0.0627,2.5,0.404,4.27,2.48,2.74,0.711,1.71,0.214,1.62,0.933,1.13,1.44,2.47,0.0107,3.26,0.0419,3.84
GCTGCTAGGTCAGGTTGGTCAGCAAACGGGTACG,1.13,0.793,-0.389,0.519,-0.114,1.52,0.5,0.829,-0.344,0.0879,2.74,2.2,-0.864,-0.495,0.7,0.33,-0.684,0.7,-0.687,3.25
TCTAGTTGGTCACAGAGGTCACACACGACGGGTA,4.73,4.98,3.92,4.46,1.51,4.84,4.45,5.18,4.12,5.26,2.85,4.35,1.86,0.876,6.9,5.58,2.89,6.16,4.36,4.28
TAGCCTAGGTCATCGGCCAGTATACCACGCGAAC,4.02,3.35,0.717,2.54,0.178,3.56,2.62,2.75,0.448,1.67,1.44,2.98,1.05,0.00127,1.6,1.62,-0.365,2.58,-0.512,3.75
GGAACGAGGGCAAGTTGACAGCAGAGTTTGATGG,0.854,0.43,-0.472,0.324,-0.45,1.69,1.15,1.35,0.346,0.686,4.05,3,-0.195,-0.654,0.481,0.693,0.641,0.4,-0.316,2.51
TCGAGTAGGTGACCAATGGGGCATTCAGCTTTCT,-0.0525,-0.335,-0.709,-0.15,-1.02,0.875,0.524,1.12,1.01,0.794,4.22,3.6,-0.451,-1.19,-0.701,-0.233,-1.05,-0.0879,-1.72,0.567
TCATATAGGTAAATGCTAGGTGAACGTCCGATCT,0.421,0.682,0.358,0.608,-0.229,1.36,1.09,2.06,3.51,2.65,4.03,2.94,0.935,1.01,0.675,0.493,0.0506,0.769,0.634,0.536
CGAACGAGAGCATGAGTTGATAGCAAATGCCGAT,-0.453,-0.53,-0.103,-0.828,-0.953,-0.357,0.777,0.133,-0.214,-0.282,-0.221,-0.445,0.0684,-0.174,-0.221,-0.273,-0.148,-0.442,-0.33,-0.53
CGTCAAAGTTCAACTAAGGCAACGTAAAGCACGC,6.41,6.09,3.57,3.9,1.79,4.93,4.8,5.53,1.96,4.18,0.00616,2,0.22,-0.059,3.19,4.83,4.13,3.62,1.59,5.21
ACAGATAGGTGAGTGAAGGTAACTCAGCTGGACG,0.482,0.0886,-0.209,-0.39,-0.76,0.462,0.821,0.426,-0.17,0.325,1.53,1.14,0.306,-0.218,0.357,-0.303,-0.159,0.0919,-0.566,0.558
GCTCGGAGGACAAGGTCAGAGGTTTGTCCGTAGA,1.77,1.52,-0.501,1.28,-0.78,2.39,1.75,2.59,0.214,2.08,-0.0469,1.09,-1.25,-0.886,0.801,1.78,-0.0547,2.19,-0.638,3.47
CCTCGTAGGACAACAGGAGGTCAGAGCTGCCAGA,0.951,2.16,1.91,1.57,-0.267,1.99,0.534,0.644,-0.534,0.258,0.397,0.633,-0.938,-1.38,1.75,2.08,0.26,2.37,0.699,2.56
CCAGACAGGTGAAGGGTAACTCAGTCTGGTACGC,-0.0331,0.00398,-0.524,0.172,-0.582,1.76,2.98,3.63,1.6,3.42,0.998,1.9,-0.966,-0.622,0.674,-0.0608,-0.0922,0.0219,-0.195,1.04
ATATGTAGGTTAGCTTGGGTCATTCAGACTAGGC,2.44,5.2,0.866,2.43,0.362,3.42,3.84,3.34,1.32,2.41,6.6,5.97,1.34,1.95,1.5,2.77,0.807,2.26,0.877,1.89
CCTCGGAGTACAACAGGAGGTCAGAGCTGCCAGA,0.85,1.93,1.79,1.35,-0.438,1.92,0.371,0.479,-0.324,-0.0827,0.161,0.257,-0.9,-1.14,1.18,2.19,0.607,2.23,0.843,2.06
